Sm TGR inh: qHTS Assay for the Inhibitors of Schistosoma Mansoni Peroxiredoxins. 3% of 360,000 active. Potency, µM (titrated, usually from 114 µM), inactives show at the highest dose activity change, negative = inhibition, actives largely listed as inhibitors. AID 485364, 2010. Schistosoma mansoni thioredoxin glutathione reductase (TGR), Q962Y6. purified TGR, DTNB reduction, TNB absorbance 405 nm; further: potency means the concentration at half of the fitted maximal effect; on the % scale 0 is the no-effect control and ±100 the full control effect; nearly all actives have a fitted effect of over 60% in size
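TGR 20 nM + NADPH 100 uM (dispensed conc.), cpd preinc 15 min RT; start with NADPH (500 uM addition) then DTNB (15 mM addition). Kinetic TNB absorbance, 405 nm filter. Four-parameter Hill fit across titration.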
HCV inh: qHTS Assay for Inhibitors of Hepatitis C Virus (HCV); 3.4% of 340,000 active; Potency, µM (top dose mostly 41.8 µM), for inactives: top-dose activity change, negative = inhibition, most hits filed as inhibitors; Huh7.5.1 HCVcc-Cre infection, luciferase reporter, 44 h; AID 651820, 2012; further: potency means the concentration at half of the fitted maximal effect; on the % scale 0 is the no-effect control and ±100 the full control effect
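After 44 h co-culture of compound, cells and HCVcc-Cre (~0.5 moi), substrate is added for 15 min at room temperature and luciferase measured over 15 sec. Cells were seeded at 1,000/well and pre-cultured 4 h.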
SARS PLpro yeast: qHTS of Yeast-based Assay for SARS-CoV PLP; S. cerevisiae expressing SARS-CoV PLpro, growth rescue; Potency, µM (series often up to 32.9 µM), inactives show top-dose activity, positive = growth rescue, usual class: activators; 0.19% of 330,000 active; AID 485353, 2010; calls by dose curve; further: potency means the concentration at half of the fitted maximal effect; 0% is about no effect; nearly all actives have a fitted effect of over 55% in size
Pf growth 96h: Primary qHTS for delayed death inhibitors of the malarial parasite plastid, 96 hour incubation | 6.9% of 320,000 active | P. falciparum luciferase reporter growth, 96 h | AID 504834, 2011 | Potency, µM (top dose mostly 28.7 µM), for inactives: at the highest dose activity change, negative = inhibition, hits mostly inhibitors; further: potency means the concentration at half of the fitted maximal effect; on the % scale 0 is the no-effect control and ±100 the full control effect
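Compounds incubated with erythrocytes infected by luciferase-expressing P. falciparum (2% hematocrit, 0.05% parasitemia final) for 96 hours, 37 C in 5% CO2. Growth inhibition scored as decreased luciferase luminescence.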
HCMV inh: qHTS Assay for inhibitors of the human cytomegalovirus (HCMV). HFF cells, HCMV-luciferase reporter, 72 h; hits give low values. activity change, negative = inhibition, % at 57.5 µM. 4.5% of 410,000 active; in the data active means activity change below about -60%; inconclusive means no clear call, values can overlap the other calls; inactive means above about -39%; further: on the % scale 0 is the no-effect control and ±100 the full control effect
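After 16 h attachment at 37C, HFF cells received test compound and HCMV-luciferase (1 PFU/cell); reporter luminescence read 72 h later, data normalized against buffer-only and known inhibitor Salinomycin.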
Pf growth 48h: Primary qHTS for delayed death inhibitors of the malarial parasite plastid, 48 hour incubation | P. falciparum luciferase growth in erythrocytes, 48 h | Potency, µM (series often up to 28.7 µM), inactives show at the top dose activity change, negative = inhibition, hits mostly inhibitors | 5.9% of 310,000 active | AID 504832, 2011; further: potency means the concentration at half of the fitted maximal effect; on the % scale 0 is the no-effect control and ±100 the full control effect
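Read-out is firefly luciferase luminescence from an integrated reporter in P. falciparum, so falling signal marks reduced parasite growth. Infected erythrocytes were at 2% hematocrit and 0.1% parasitemia (final) in Albumax-supplemented RPMI 1640.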
The depositor's hits bear a star; ? = inconclusive; nt = no result given; [ ] = dose if it differs, or a comment. Most compounds without a hit are left out; they make up all but 15% or so of the library. Unless noted, the call rests on the fitted dose curve; in most records, active means well fitted curve in the direction sought with a large enough effect; inconclusive means small, poorly fitted or top-dose-only effect, or another doubt; inactive means no such curve, though single readings can be large; an effect the other way counts as inactive or inconclusive.

SMILES	Sm TGR inh	HCV inh	SARS PLpro yeast	Pf growth 96h	HCMV inh	Pf growth 48h
CS(=O)(=O)N(CC(=O)NCCSC1CCCCC1)c1ccc2c(c1)OCO2	-20.0%	11.5%	8.7%	-17.2%	-22.3	5.22µM*
CC(C)c1cccc(C(C)C)c1OCCn1ccnc1	0.4%	-8.8%	-2.8%	-26.4%	-16.6	13.1µM*
O=C(O)CN1C(=O)/C(=C\c2cccc(OCc3ccccc3)c2)SC1=S	0.501µM*	4.2%	1.1%	14.7µM*	6.9	14.2%
CSc1ccc(CNC(C)C(O)c2ccccc2)cc1 (stereo unspecified)	nt	11.7%	0.8%	-1.7%	-3.6	1.85µM*
COc1ccccc1[C@]1(C)ON(c2ccccc2C(F)(F)F)C1=O	0.0%	?	-0.1%	0.828µM*	-0.6	1.04µM*
COc1ccc(-c2n[nH]c(C)c2-c2ccc(Cl)cc2)c(O)c1	-20.4%	?	-26.5%	10.4µM*	?	8.28µM*
CCOC(=O)c1nc(NCc2ccc(Cl)cc2)c2c(C)noc2n1	-1.3%	nt	nt	nt	13.3	nt
COC(=O)C1C(c2ccc(C)cc2)CC2CCC1N2C (stereo unspecified)	nt	nt	nt	nt	-29.8	nt
C/C(=C(/CCO)SS/C(CCO)=C(\C)N(C=O)Cc1cnc(C)nc1N)N(C=O)Cc1cnc(C)nc1N	nt	nt	nt	?	nt	-6.5%
CCN(C(=O)COC(=O)/C=C/c1ccc(O)c(OC)c1)C1CCS(=O)(=O)C1 (stereo unspecified)	1.6%	-8.6%	11.9%	4.2%	-29.6	-1.9%
O=C(Nc1nnc(-c2ccco2)s1)C1CC1	44.7µM*	16.5%	10.5%	-4.5%	43.9	45.5%
O=C(CSc1nc(C2CCCCC2)nc2ccccc12)NCc1ccco1	nt	?	-1.6%	27.2%	-102.4*	6.0%
O=C1C=C(c2cccs2)CC(c2cccs2)C1n1cnc([N+](=O)[O-])c1 (stereo unspecified)	-1.0%	-7.2%	2.7%	nt	7.9	?
COc1ccc(-c2csc(NC(=O)CN3C(=O)C4CCCCC4C3=O)n2)c(OC)c1 (stereo unspecified)	-6.6%	11.2µM*	0.0%	?	-10.3	-11.2%
Cc1ccc2c(c1)C1CN(C)CCC1N2C(=O)Nc1cccc(C(F)(F)F)c1 (stereo unspecified)	-21.2%	?	-4.8%	nt	-5.8	9.28µM*
CC(C)Nc1nc(NC2CCCC2)nc(N2CCOCC2)n1	0.4%	?	0.0%	5.22µM*	-34.6	?
CON(C)c1nc(NCC(C)C)nc(OCC#N)n1	-25.7%	17.6%	-5.1%	17.3%	28.1	3.5%
O=[N+]([O-])c1ccc(/C=N/Nc2ccnc3cc(Cl)ccc23)o1	-34.1%	?	-13.1%	?	-66.1*	2.33µM*
COc1cc(/C=C2/SC(=S)N(Cc3ccccc3)C2=O)ccc1O	-6.3%	-10.9%	-4.3%	?	41.7	?
COc1ccc(-n2c(C)cc(C(=O)CCl)c2C)cc1	3.98µM*	?	-8.2%	?	-90.3*	-12.2%
COc1ccccc1C1(O)C(=O)Nc2ccc(C)cc21 (stereo unspecified)	0.9%	25.2%	-2.3%	?	-13.3	-6.5%
COCCCNC(=O)Cn1c(=O)n(-c2ccc(C)cc2)c(=O)c2c1c1cc(C)ccc1n2C	0.0%	nt	nt	nt	9.1	nt
O=C(Nc1ccccc1)N1CCCC(c2nc(-c3ccc(F)cc3)no2)C1 (stereo unspecified)	3.7%	?	-2.7%	?	-9.1	0.5%
CCOC(=O)COc1c(/C=N\O)cc(Cl)cc1OC	4.7%	21.8%	-4.6%	23.3%	-25.9	5.9%
Cc1cccc(C(=O)NCC(=O)OC(C)C(=O)Nc2ccc(Cl)cn2)c1 (stereo unspecified)	-10.1%	-6.4%	nt	136.1%	-8.1	10.8%
SMILES	Sm TGR inh	HCV inh	SARS PLpro yeast	Pf growth 96h	HCMV inh	Pf growth 48h
Cc1cc(N2C(=O)C(O)=C(C(=O)c3cc4ccccc4o3)C2c2ccc(OC(C)C)cc2)no1 (stereo unspecified)	-30.6%	0.3%	-4.1%	?	-37.6	?
C[N+]1(C)[C@@H]2CC[C@H]1CC(OC(=O)[C@@H](CO)c1ccccc1)C2 (stereo partly specified)	8.91µM*	-8.2%	3.3%	8.7%	-24.4	23.3%
Cc1ccccc1CN1CCN(c2ccc(S(=O)(=O)N3CCCC3)cn2)CC1	0.4%	?	1.1%	?	-63.7*	?
COCCCn1c(=O)c2sccc2n2c(CCCC(=O)N(C)Cc3ccco3)nnc12	-12.4%	12.3%	1.7%	?	-29.0	-14.9%
CCCCOc1ccccc1C1NC(=O)CCC1[N+](=O)[O-] (stereo unspecified)	0.3%	4.3%	-1.7%	-21.4%	15.7	-6.9%
CSc1ccc(CCNC(=O)c2ccc(CS(=O)Cc3ccccc3Cl)o2)cc1 (stereo unspecified)	-19.9%	?	2.4%	-17.7%	?	0.4%
CCOc1ccc(CCNC(=O)c2ccc(CS(=O)Cc3cccc(Cl)c3)o2)cc1 (stereo unspecified)	?	?	-2.5%	-27.6%	0.0	-4.0%
O=C(NC(=S)Nc1cc(C(F)(F)F)ccc1Cl)c1ccccc1	-11.9%	9.1%	3.0%	?	2.1	21.7%
Cc1ccc(CN(Cc2ccco2)C(=S)NCC(=O)NCc2cccnc2)cc1	0.0%	-8.6%	0.8%	-6.2%	11.3	-11.5%
Cc1ccccc1OCc1ccc(C(=O)N2CC(C)OC(C)C2)o1 (stereo unspecified)	-21.9%	14.4%	-1.7%	?	-31.8	-13.1%
O=C(CNC(=S)N(Cc1ccccc1)Cc1ccccc1F)NCCc1ccc(Cl)cc1	0.5%	-3.7%	-4.7%	?	19.0	11.7µM*
CC(CCc1ccccc1)NC(=O)COC(=O)c1cccnc1Cl (stereo unspecified)	nt	-23.1%	-2.1%	nt	-28.9	nt
O=S(=O)(c1ccc(Cl)c(NC(=S)Nc2ccccc2N2CCOCC2)c1)N1CCOCC1	35.5µM*	3.1%	-14.2%	-27.2%	-15.6	7.6%
CC(C)CN(C(=O)COC(=O)c1ccccc1SCC(=O)N1CCCC1)C1CCS(=O)(=O)C1 (stereo unspecified)	nt	15.8%	nt	nt	-3.3	nt
Cc1ccc(NC(=O)c2ccc(CSc3ccccn3)cc2)c(O)c1	-18.2%	?	-1.3%	3.7µM*	-14.1	1.47µM*
COc1cc(C(=O)Nc2nnc(-c3sccc3C)s2)cc(OC)c1OC	3.6%	1.6%	3.4%	18.4%	-18.4	23.9%
CCN1CCCC1CNC(=O)c1ccc2c(c1)N(Cc1ccccc1F)C(=O)c1ccccc1S2(=O)=O (stereo unspecified)	-4.9%	10µM*	20.4%	10.9%	-22.1	9.28µM*
Cc1nonc1NC(=O)CSc1nc2c(C)cccc2cc1C#N	-7.6%	?	-7.2%	10.4µM*	-35.1	?

Assay outcomes (PubChem BioAssay)
